This note sets out measurements from PubChem BioAssay (Tox21).

Inconclusive results are not listed. Where a call stands in place of a potency, no number is given. A number with no mark means an inactive call. Activity calls are given as the source filed them. The call rests on the fitted dose curve; in most records, active means well fitted cell-killing curve with a large enough effect in the repeat runs; inconclusive means weak or mixed curves, or effect the other way; inactive means no such curve, though single readings can be large or run the other way.

A short description of this test: qHTS assay to identify small molecule antagonists of the glucocorticoid receptor (GR) signaling pathway - cell viability counter screen (AID 720693). Further: nearly all actives have a fitted effect of over 55% in size. The settings on record: GR-bla HeLa viability, CellTiter-Glo luminescence, 18 h, with 5 nM dexamethasone present; series mostly up to 58.5 µM. On the technique in general: qHTS replaces the single test concentration by a dilution series.
For the molecule `Cc1ccccc1S(=O)(=O)O`, the Potency result is “inactive”.

Turning to `COc1cc2nc(N3CCN(C(=O)C4COc5ccccc5O4)CC3)nc(N)c2cc1OC` (configuration not stated), the Potency result is “inactive”.

Regarding `C=CC(=O)OCCOc1ccccc1`, the Potency result was “inactive”.

With `C[C@H]1C[C@H]2[C@@H]3CCC4=CC(=O)C=C[C@]4(C)[C@@]3(Cl)[C@@H](O)C[C@]2(C)[C@@]1(O)C(=O)CO`, the Potency entry was “inactive”.

Take `CCOc1ccc(O)cc1`: the Potency entry is “inactive”.

`Clc1ccc2c(c1)CCc1cccnc1C2=C1CCNCC1`: the Potency entry was “inactive”.

As to `CC(C)=CCC/C(C)=C/CC/C(C)=C/CO`, the Potency entry was “inactive”.

`CCCCCCCN`: the Potency result was “inactive”.

As for `CCCCCCCC#N`, the Potency entry is “inactive”.

`COCC(C)OC(C)=O` (configuration not stated): the Potency entry was “inactive”.

Turning to `CCCCC(CC)CN1C(=O)C2C3C=CC(C3)C2C1=O` (configuration not stated), the Potency entry was “inactive”.

In the case of `C1CCCNCCC1`, the Potency result is “inactive”.

Take `CC1=CC=C(C(C)C)CC1`: the Potency result is “inactive”.

For `Cc1cccc(Nc2ccccc2)c1`, the Potency entry was “inactive”.

On to `C=C1[C@H]2CC[C@@H]3[C@H]2C(C)(C)CCC[C@]13C`, for which the Potency entry was “inactive”.

With `CCCCC`, the Potency result is “inactive”.

Regarding `COc1cc(Cl)ccc1Oc1ccc(Cl)cc1Cl`, the Potency result was “inactive”.

Regarding `CN1CCN(C(c2ccccc2)c2ccccc2)CC1`, the Potency entry was “inactive”.

In the case of `O=C1OC(=O)C2C3C=CC(C3)C12` (configuration not stated), the Potency entry was “inactive”.

As to `CCCCCCCCCCCC(=O)OC[C@@H](O)[C@H]1OC[C@H](OCCO)[C@H]1OCCO`, the Potency result is “inactive”.

Consider `CCn1cc(C(=O)O)c(=O)c2cnc(N3CCNCC3)nc21`, for which the Potency result is “inactive”.

Take `CCCCC(CC)COC(=O)COc1ccc(Cl)cc1Cl` (configuration not stated): the Potency result was “inactive”.

Consider `CN(C)c1ccc(/C=C/c2ccc([N+](=O)[O-])cc2)cc1`, for which the viability change, negative = cytotoxic is 6.19% [at 7.04 µM].

For the molecule `NCC(=O)CCC(=O)O`, the Potency result was “inactive”.

For the molecule `CCOc1ccc(N=Nc2ccc(/C=C/c3ccc(N=Nc4ccc(OCC)cc4)cc3S(=O)(=O)O)c(S(=O)(=O)O)c2)cc1`, the Potency entry is “inactive”.

Turning to `CNC(=O)CN(CCN(CCN(CC(=O)[O-])CC(=O)NC)CC(=O)[O-])CC(=O)[O-].O.[Gd+3]`, the Potency entry was “inactive”.

On to `CCCCNc1ccc(C(=O)OCCOCCOCCOCCOCCOCCOCCOCCOCCOC)cc1`, for which the Potency result was “inactive”.

For `CN(C)C(=O)NC1(c2ccccc2)CCN(CC[C@@]2(c3ccc(F)c(F)c3)CN(C(=O)c3ccccc3)CCO2)CC1`, the Potency result was “inactive”.

For the molecule `CCCCCCCCCCO[C@@H]1O[C@H](CO)[C@@H](O)[C@H](O)[C@H]1O`, the Potency entry was “inactive”.

Take `CC(C)(CO)[N+](=O)[O-]`: the Potency result is “inactive”.

Take `O=C(O)c1ccco1`: the Potency entry was “inactive”.

For `N=c1ccn2c(n1)O[C@H]1[C@H](O)[C@@H](CO)O[C@H]12`, the Potency result was “inactive”.

For `O=C(Nc1ccccc1)c1ccccc1O`, the Potency result was “inactive”.

As to `CCCNCC(O)COc1ccccc1C(=O)CCc1ccccc1` (configuration not stated), the Potency result is “inactive”.

For `CCCCCCCCCOS(=O)(=O)O`, the Potency entry is “inactive”.

For the molecule `COc1ccc(-c2nc3ccc(C4=NNC(=O)CC4C)cc3[nH]2)cc1` (configuration not stated), the Potency result is “inactive”.

Take `C=C(C)C(=O)OCCOCC`: the Potency entry was “inactive”.
